Screening data: PubChem, several laboratories
ERb SRC1 inh – inhibitors of ERβ-SRC1 coactivator interaction, primary screen, biochemical, TR-FRET, ERβ LBD, SRC-1 peptide; Estrogen receptor beta (Homo sapiens), Q92731; TR-FRET ER-beta LBD / SRC1-Cy5 peptide binding; receptor agonist-loaded with 1 µM estradiol; hit rate 1.3% among 86,000; inhibition, % at 25.6 µM;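 active = compounds whose percent inhibition of the receptor-coactivator binding signal exceeds about 50% in the single-dose screen, limit read from the data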;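 also: 0% = receptor plus peptide wells without compound and 100% = peptide-only wells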
ERa SRC1 pot – enhancers of ERα–SRC-1 coactivator binding, primary screen, biochemical, TR-FRET, ERα LBD, low estradiol; AID 639, 2007; coactivator binding (% of control), % at 25.6 µM; TR-FRET ERalpha-LBD/SRC-Cy5 coactivator binding, 2 h; 100 = basal binding, no effect; hit rate 1.3% among 86,000; in the data active = activity above about 200%;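 also: binding measured in presence of low estradiol as agonist stimulus; 0% = peptide alone without receptor and 100% = receptor with peptide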
ERa coact inh – ERα–SRC-1 coactivator interaction inhibitors, primary screen, biochemical, TR-FRET, ERα LBD, estradiol-bound. Estrogen receptor (Homo sapiens), P03372. TR-FRET ER-alpha LBD / SRC-1 peptide. inhibition, % at 25.6 µM. hit rate 1.7% among 86,000; in the data active = inhibition above about 50%;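 also: 0% = receptor plus peptide control and 100% = peptide only without receptor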
Calb biofilm kill – clotrimazole potentiators killing Candida biofilms, primary screen, with clotrimazole, Alamar Blue | C. albicans biofilm + clotrimazole | inhibition, % at 6 µM | hit rate 0.14% among 85,000 | AID 834, 2007;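 active = inhibition above 20%; inactive = inhibition below 20%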;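 also: preformed 24 hr biofilms exposed to compound for 48 hr; 0% = biofilm without compound and 100% = blank killed by clotrimazole plus chlorhexidine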
Smad3 inh – Smad3/FoxH1 peptide binding inhibitors, primary screen, biochemical, TR-FRET | Mothers against decapentaplegic homolog 3 (Homo sapiens), P84022 | TR-FRET Smad3/Dy647-FoxH1 peptide binding, europium anti-His | inhibition, % at 25 µM | hit rate 0.29% among 88,000 | AID 630, 2007;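 active = compounds that reduce the energy-transfer binding signal between the protein and its labelled peptide by more than half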;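 also: 0% = Smad3 plus labelled peptide maximal FRET and 100% = peptide-only background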
Target sequence (P84022 whole entry, looked up): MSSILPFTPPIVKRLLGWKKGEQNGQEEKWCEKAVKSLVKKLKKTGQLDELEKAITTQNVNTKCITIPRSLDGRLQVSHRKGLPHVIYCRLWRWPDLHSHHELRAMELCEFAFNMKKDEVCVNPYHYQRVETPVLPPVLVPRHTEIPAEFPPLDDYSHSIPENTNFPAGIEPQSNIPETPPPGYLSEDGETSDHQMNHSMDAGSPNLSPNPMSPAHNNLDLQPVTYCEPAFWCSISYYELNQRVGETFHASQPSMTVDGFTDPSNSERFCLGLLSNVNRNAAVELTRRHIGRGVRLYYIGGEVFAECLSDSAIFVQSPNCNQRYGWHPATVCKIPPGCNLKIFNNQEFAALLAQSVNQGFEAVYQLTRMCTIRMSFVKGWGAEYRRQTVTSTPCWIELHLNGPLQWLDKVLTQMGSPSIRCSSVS
* = called active by the depositor; / = not tested or not shown; [ ] = remark or other dose. A selection: hits, their analogues and other compounds. The true share with any hit is near 3.8%.

SMILES	ERb SRC1 inh	ERa SRC1 pot	ERa coact inh	Calb biofilm kill	Smad3 inh
N=C(N)C(N=Nc1ccccc1)C(=N)N (centres undefined)	/	/	/	/	4
Cc1ccc(-c2nn(CC(=O)Nc3ccc4c(c3)nc3n4CCOC3)c(=O)c3ccccc23)cc1	54*[fluorescence artefact?]	165	67*[fluorescence artefact?]	3	-180
CN(CC(=O)O)CC(=O)O	/	/	/	/	0
CS(=O)(=O)Nc1ccc(Nc2c3ccccc3nc3ccccc23)cc1	/	/	/	/	58*
CCOC(=O)N/N=C\c1ccc([N+](=O)[O-])o1	17	101	4	-3	18
CCc1ccccc1NC(=O)CSc1nc2c(c(-c3ccco3)c1C#N)CCCC2	11	301*[fluorescence artefact?]	10	-4	-14
O=C(CCC(=O)Nc1nnc(C2CCCCC2)s1)NCC1CCCO1 (centres undefined)	61*	203*[fluorescence artefact?]	63*	7	81*
CCCCCSc1nc2c(cnn2-c2ccccc2)c(=O)[nH]1	44	283*[fluorescence artefact?]	45	3	9
CN(C)c1nc(N/N=C\c2ccc(Cl)c([N+](=O)[O-])c2)nc(Nc2ccc(F)cc2)n1	31	102	78*	0	11
Cc1cccc2[nH]c3c(=O)n(CCN4CCNCC4)cnc3c12	-3	114	-11	-3	-2
O=C(NCc1ccco1)c1cc2c(s1)CSC2	65*	77	71*	5	5
Cc1cc(NC(=O)CSc2ccc(-c3nc4cc(C)c(C)cc4[nH]3)cn2)no1	15	243*[fluorescence artefact?]	29	-4	-2
COc1ccccc1C(=O)Nc1ccc(S(=O)(=O)N2CCOCC2)cc1	-3	112	-10	-1	-7
COc1ccc2[nH]c(=O)c(CN(Cc3ccc4c(c3)OCO4)C(C)=O)cc2c1	-16	97	-37	3	11
C[C@H](CC(=O)O)C(C(=O)O)C(=O)O	/	/	/	/	-3
CC(C)CN(CC(C)C)S(=O)(=O)N1CCC(C(=O)NCCc2ccc(Cl)cc2)CC1	-4	95	-8	2	8
C[C@@H](CSC(=N)N)C(N)=O	/	/	/	/	-8
O=c1oc2ccc3ccccc3c2cc1-c1nnc(-c2ccccc2)o1	20	68	65*[fluorescence artefact?]	2	18
CC1(C)Cc2ccccc2-c2nnc(SCC(=O)N3CCc4ccccc43)n21	33	293*[fluorescence artefact?]	43	5	-11
COc1ccccc1NC(=O)c1ccccc1NC(=O)c1cc(Cl)ccc1NC(=O)c1ccco1	41	64	74*	9	2
O=C(O)CN(CCN(CC(=O)O)CC(=O)O)CC(=O)O.[Mn+2]	/	/	/	/	9
Cc1oc(C(=O)O)cc1COc1cccc2cccnc12	59*[fluorescence artefact?]	99	20	3	4
Cc1nc(SCC(=O)Nc2ccccc2)c2oc3ccccc3c2n1	53*[fluorescence artefact?]	552*[fluorescence artefact?]	55*[fluorescence artefact?]	2	37
CCOc1nc(-c2ccccc2)ccc1-c1noc(-c2ccncc2)n1	30	196	33	5	5
Cc1ccc(-c2n[nH]c(=S)n2/N=C/C=C/c2ccccc2[N+](=O)[O-])cc1	47	323*	53*[fluorescence artefact?]	-1	23
SMILES	ERb SRC1 inh	ERa SRC1 pot	ERa coact inh	Calb biofilm kill	Smad3 inh
O=C(O)/C=C/C(=O)Nc1ccccn1	/	/	/	/	1
CN1CCN(CCCNN)CC1	/	/	/	/	4
CCCCNC(=O)CC1SC(=NCC)N(CC)C1=O (centres undefined)	-37	116	5	1	11
CC1(C)Cc2nc3sc4c(SCC(=O)NCc5ccco5)ncnc4c3cc2CO1	40	289*[fluorescence artefact?]	26	9	-9
COc1ccc(-c2nc3oc4cc(OC)ccc4c(=O)c3c(=O)n2Cc2ccco2)cc1	23	86	42	9	16
Cc1cc(C)c2cc(CN(CCN3CCCC3)C(=O)Nc3ccc(F)cc3)c(=O)[nH]c2c1	-14	101	11	0	2
CCOC(=O)N1CCC(NC(=O)c2ccc3nc4ccccc4c(=O)n3c2)CC1	2	111	-3	3	1
CCN(CC)C1=CC(=O)OC12CCCCC2	62*	72	-37	0	7
O=C(N/C=N/OCc1ccc(Cl)cc1Cl)NOCc1c(Cl)cccc1Cl	30	213*	26	11	-1
C[C@H]1CN(CCO)CCN1c1ccccc1	/	/	/	/	7
CCCCn1c(SCC(=O)Nc2cc(C)on2)nc2ccccc2c1=O	23	170	15	8	23
CCOc1nc(C)ccc1-c1noc(-c2ccncc2)n1	-2	233*[fluorescence artefact?]	-6	9	1
O=C(O)C(Cc1ccccc1)Cc1ccccc1	/	/	/	/	-3
Cc1nn(CC(=O)Nc2ccc3c(c2)oc2ccccc23)c(=O)c2ccccc12	51*[fluorescence artefact?]	106	81*[fluorescence artefact?]	8	-53
COc1ccc(-c2c(C#N)c(SCC(=O)Nc3ccccc3)nc3c2CCCC3)cc1	28	147	14	6	-2
O=C(COC(=O)CCS(=O)(=O)c1ccc(Cl)cc1)Nc1ncc(Cl)cc1Cl	0	101	-5	6	11
O=C(NCc1ccco1)c1ccc(Cn2c(=O)c3ccccc3n(Cc3ccc(Cl)cc3)c2=O)cc1	16	139	9	8	13
CC(C)CNC(=O)O	/	/	/	/	0
Cc1ccc2nc(SCC(=O)Nc3cc(C)on3)[nH]c2c1	26	107	9	4	-8
COc1ccc(-c2cn3c(C)c(C(=O)Nc4ccncc4)sc3n2)cc1	-2	345*	-3	3	8
O=C(Nc1cccc(NC(=O)c2ccc(Br)o2)n1)c1ccc(Br)o1	22	258*[fluorescence artefact?]	30	8	-50
CNC(=O)Cn1nc(C)c2ccccc2c1=O	20	109	16	7	1
CC1(C)Cc2c(sc3c2c2ncnn2c2nnc(SCC(=O)NCc4ccco4)n32)CO1	74*[fluorescence artefact?]	116	-2	7	11
FC(F)(F)c1cnc(Nc2ccc(N3CCOCC3)cc2)c(Cl)c1	86*[fluorescence artefact?]	61	63*[fluorescence artefact?]	-2	-11
CC(/C=C/c1ccc2c(c1)OCO2)=N\NC(=O)c1cccc([N+](=O)[O-])c1	17	58	68*[fluorescence artefact?]	7	15
CCOC(=O)c1c2c(n(C)c1C)C(=O)C(=O)c1ccc(Br)cc1-2	6	98	12	10	68*[fluorescence artefact?]
